A selection: hits, their analogues and other compounds. The true share with any hit is near 2.7%.
PP5 primary: blocks human protein phosphatase 5 activity; P53041; purified PP5c, OMFP substrate fluorescence; inhibition, % at 6.7 µM; 320,000 compounds, 0.18% hits;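 active = inhibition above the campaign's mean inhibition across all tested compounds plus 3 SD, cut at about 9.5% in these data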
DNA FID counter: counter-screen for HCV NS3 helicase inhibitors: DNA intercalator displacement; DNA fluorescent intercalator displacement, fluorescence; inhibition, % at 7.9 µM; 290,000 compounds, 0.17% hits; in the data active = inhibition above about 37%;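 also: higher means more ethidium bromide displaced from hairpin DNA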
PREPL inh: inhibitors of human prolyl oligopeptidase-like enzyme PREPL | 320,000 compounds, 0.68% hits | recombinant PREPL, fluorescence polarization activity-based probe | inhibition, % at 5.96 µM; in the data active = inhibition above about 43%
PP1 inh: PP1-alpha (human) inhibition in PP5 counter-screen | AID 2235 | P62136 | purified PP1alpha, OMFP fluorescence | inhibition, % at 6.7 µM | 320,000 compounds, 0.9% hits;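 active = inhibition above the mean inhibition of all tested compounds plus 3 SD, computed separately for each screening campaign, cut at about 15% in these data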
Target sequence (P62136 whole entry, looked up): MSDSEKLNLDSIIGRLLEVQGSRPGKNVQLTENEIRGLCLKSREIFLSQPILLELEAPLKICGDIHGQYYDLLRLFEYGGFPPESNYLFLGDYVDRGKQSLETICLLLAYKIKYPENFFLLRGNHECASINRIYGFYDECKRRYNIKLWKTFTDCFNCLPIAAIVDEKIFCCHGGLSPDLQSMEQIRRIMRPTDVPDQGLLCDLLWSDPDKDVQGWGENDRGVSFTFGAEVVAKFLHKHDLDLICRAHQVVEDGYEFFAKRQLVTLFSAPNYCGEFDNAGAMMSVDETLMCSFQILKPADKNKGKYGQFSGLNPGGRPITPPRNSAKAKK
TMEM16A inh: mouse TMEM16A channel inhibition, primary screen | 310,000 compounds, 1.2% hits | Q8BHY3 | HEK293 TMEM16A/YFP iodide influx fluorescence, ionomycin | normalized B-score (activity score, 25-100; higher = stronger inhibition) at 10 µM | AID 588511;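 active = ratio plate-corrected score three or more library SD toward inhibition, starting fluorescence score within five deviations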;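 also: score derived from kinetic fluorescence span divided by baseline fluorescence per well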
ANO1 activ: activators or potentiators of mouse TMEM16A chloride channel; Q8BHY3; HEK293 TMEM16A/YFP-H148Q/I152L, iodide quench fluorescence; hits give low values; B-score at 10 µM; 340,000 compounds, 0.3% hits; AID 623877;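 active = fluorescence-ratio B-score plate-corrected deviation score at least 3 library SD below zero, with starting fluorescence score within 5 deviations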;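 also: channel opened by trigger with iodide after compound preincubation; score built on the fluorescence ratio of max minus min over baseline; more negative score means more quench and so TMEM16A activation or potentiation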
A number is an active result; – = inactive; · = no result shown.

SMILES	PP5 primary	DNA FID counter	PREPL inh	PP1 inh	TMEM16A inh	ANO1 activ
CC(C)c1ccc(NC(=O)[C@H](Cc2c[nH]c3ccccc23)NC(=O)[C@@H]2Cc3ccccc3CN2)cc1	–	–	–	16	–	–
CC(C)N(C)C1=CC(=O)C(N(C)C(C)C)=CC1=O	·	·	·	·	·	–
CCc1nc(SCc2nc3ccccc3[nH]2)c2oc3ccccc3c2n1	–	–	–	–	25	–
O=C(Nc1cccc(/C=C/c2ccccn2)c1)c1ccc(-n2cncn2)c([N+](=O)[O-])c1	–	·	–	–	25	–
CC(C)(C)c1cc(O)c(C(C)(C)C)cc1O	–	·	–	–	100	·
Cc1ccc(C)c(NC(=S)N2CCN(c3cccc(C(F)(F)F)c3)CC2)c1	–	–	–	–	–	–
Cc1ccc2c(=O)n3c(nc2c1)C(Cc1ccc(O)cc1)NC(=O)c1ccc(Cl)cc1-3 (stereo unspecified)	·	·	–	·	·	·
CCCSc1nnc(CSc2nc3ccccc3s2)n1-c1ccccc1	–	–	–	–	100	–
Cn1c(=O)c2c(nc(OC3CCCC3)n2C)n(C)c1=O	·	·	·	·	·	–
Cn1c(=O)c2c(nc(NN=C3CCCC3)n2C)n(C)c1=O	–	–	–	–	–	–
COc1ccc(C2NC(c3ccc(OC)cc3OC)C(C)C(=O)C2C)c(OC)c1 (stereo unspecified)	–	–	–	–	–	-5.9
Cc1onc(-c2ccccc2Cl)c1C(=O)Nc1nnc(-c2cccc([N+](=O)[O-])c2)s1	–	–	–	–	100	–
CC(C)C(C)NC(=O)COC(=O)c1cccc(C(=O)OCC(=O)NC(C)C(C)C)n1 (stereo unspecified)	–	–	–	–	–	–
CCN(CC)c1ccc(/C=N/NC(=O)c2ccco2)c(O)c1	–	–	–	–	–	–
CCCCCCN(C(=O)CCCN1C(=O)NC(c2ccc([N+](=O)[O-])cc2)C(C(=O)OCc2ccccc2)=C1C)C(C)C(=O)NCCCC (stereo unspecified)	·	·	·	·	·	–
CC1(c2ccccc2)NC(=O)N(CC(=O)Nc2ccc(C(N)=O)cc2)C1=O (stereo unspecified)	–	–	–	–	–	–
CC1(C)CC(=O)C2=C(C1)OC(N)=C(C#N)C2c1ccccc1[N+](=O)[O-] (stereo unspecified)	–	–	–	–	–	-4.6
O=C1c2ccccc2C(=O)N1CCc1nc(-c2ccccn2)no1	–	–	–	–	25	–
O=S(=O)(Nc1nc2ccccc2nc1Nc1ccc2c(c1)OCO2)c1ccccc1	–	–	–	–	–	–
O=C(CCCC(=O)Nc1ccccc1Br)N/N=C/c1c(F)cccc1Cl	–	–	–	–	–	–
CCCCCn1c(SCc2ccncc2)nc2cc(C(=O)NCc3ccco3)ccc2c1=O	–	–	–	16	–	–
CCCCOC(=O)C1=C(C)Nc2ncnn2C1c1ccc(OC)c(OC)c1 (stereo unspecified)	–	–	–	–	–	–
Brc1ccccc1-c1nnc(SCc2nc3ccccc3s2)o1	–	–	–	–	25	–
OC(COc1ccc(F)cc1Cl)CN1CCC(Cc2ccccc2)CC1 (stereo unspecified)	–	39	–	–	–	–
CCC(C)[C@H]1CNC(=S)N1CCc1cc(C(F)(F)F)cc(C(F)(F)F)c1 (stereo partly specified)	9.6	–	–	–	–	–
SMILES	PP5 primary	DNA FID counter	PREPL inh	PP1 inh	TMEM16A inh	ANO1 activ
Cc1ccc(OCC(=O)N2CC(C)CC(C)C2)c([N+](=O)[O-])n1 (stereo unspecified)	·	·	–	·	·	–
CCNc1ccccc1CP(=O)(c1ccccc1)c1ccccc1O (stereo unspecified)	–	–	50.6	–	–	·
O=C(CNC(=O)c1ccc(Cl)cc1)OCC(=O)N1CCCC1	–	–	–	–	–	–
O=C1COc2ccc(S(=O)(=O)N3CCC(C(=O)NCc4ccccc4)CC3)cc2N1	–	–	–	–	–	–
CN(c1ccccc1)S(=O)(=O)c1cccc(NC(=O)CN2C(=O)NC3(CCCCC3)C2=O)c1	–	·	68	–	·	–
Cc1ccc(OCCCN2C(=O)C(=O)c3cccc(C)c32)cc1	–	–	–	15.5	–	–
C=CCOc1ccc(/C=C2\SC(=Nc3cccnc3)NC2=O)cc1	–	–	–	15.5	–	–

Source: PubChem
